Test results taken from PubChem BioAssay (NCATS).
Several values for one entry are separate records, joined by “and”; a condition that tells them apart may be missing. Equal entries are not always repeated. Results filed as inconclusive are left out. Entries that show only a call come without a potency. Activity calls are given as the source filed them. Unless noted, calls follow the shape of the dose curve; as a rule, active = well fitted curve in the direction sought with a large enough effect; inconclusive = small, poorly fitted or top-dose-only effect, or another doubt; inactive = no such curve, though single readings can be large; an effect the other way counts as inactive or inconclusive.

Experiments:
[1] = P-glycoprotein substrates identified in KB-8-5-11 adenocarcinoma cell line, qHTS therapeutic library screen (AID 1346987); also: nearly all actives have a fitted effect of over 65% in size
Procedure, shortened: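 Luminescence from CellTiter-Glo, read 5 min after addition, quantified survival of KB-8-5-11 (P-gp-overexpressing) cells exposed to compounds for 72 h. AC50 was derived from concentration-response curves.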

[2] = biological target: Glutathione peroxidase 1 (Homo sapiens) (UniProt P07203); assay: Primary qHTS Assay for Inhibitors of Recombinant Selenoprotein Glutathione Peroxidase 1 (GPX1) (AID 1845191); also: nearly all actives have a fitted effect of over 65% in size
Chain of Glutathione peroxidase 1 (Homo sapiens) (P07203 whole entry, looked up): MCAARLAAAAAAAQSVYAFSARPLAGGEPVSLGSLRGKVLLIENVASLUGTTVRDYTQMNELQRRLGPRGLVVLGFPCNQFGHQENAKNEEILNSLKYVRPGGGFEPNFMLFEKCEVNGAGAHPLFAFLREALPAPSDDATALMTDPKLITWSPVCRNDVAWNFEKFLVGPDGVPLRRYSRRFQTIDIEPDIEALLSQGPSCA
Procedure, shortened: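 GPX1 10 nM, GR 100 nM, GSH 1 mM, NADPH 0.5 mM, CHP 0.5 mM (final). 30-min cpd preincubation, RT. Ex340/Em450 read t=0, t=15 min.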

[3] = biological target: Phospholipid hydroperoxide glutathione peroxidase GPX4 (Homo sapiens) (UniProt P36969); assay: Primary qHTS Assay for Inhibitors of Recombinant Selenoprotein Glutathione Peroxidase 4 (GPX4) (AID 1845192); settings: outcome: dose series up to 50 µM unless noted; also: potency is read from the fitted curve at half-maximal effect; nearly all actives have a fitted effect of over 65% in size
Chain of Phospholipid hydroperoxide glutathione peroxidase GPX4 (Homo sapiens) (P36969 whole entry, looked up): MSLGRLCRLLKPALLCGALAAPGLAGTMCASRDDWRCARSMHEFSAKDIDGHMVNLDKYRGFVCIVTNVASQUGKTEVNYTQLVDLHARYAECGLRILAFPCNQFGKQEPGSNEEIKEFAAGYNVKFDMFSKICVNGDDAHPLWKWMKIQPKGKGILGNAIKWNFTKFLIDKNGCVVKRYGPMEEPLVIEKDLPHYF
Procedure, shortened: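 qHTS, GR-coupled: GPX4 200 nM + cpd 30 min RT → GSH 1 mM, NADPH 0.5 mM, GR 100 nM → CHP 0.5 mM start; fluor 340/450 at t0 and t15 min; no-enzyme wells as control.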

[4] = Primary qHTS for inhibitors of nuclear receptor binding SET domain protein 2 (NSD2) in an RCH-ACV wild type WT cells (2C) (AID 1645877); also: potency is read from the fitted curve at half-maximal effect; nearly all actives have a fitted effect of over 70% in size
[5] = Primary qHTS for inhibitors of nuclear receptor binding SET domain protein 2 (NSD2) in an isogenic RCH-ACV NSD2 p.E1099K mutant (9B) (AID 1645876); also: potency is read from the fitted curve at half-maximal effect; nearly all actives have a fitted effect of over 70% in size
[6] = qHTS drug screen for cell cycle checkpoint inhibitors in PARPi-resistant BRCA-mutant ovarian cancer cell lines. (AID 1963452; calls by dose curve); settings: PEO1/OlaR viability, CellTiter-Glo luminescence, 96 h, stronger effect = lower value
Procedure, shortened: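 PEO1, PEO4 and PEO1/OlaR ovarian cancer cells, 600 per well, exposed 96 h at 37C to a dilution series. Viability read by CellTiter-Glo luminescence, normalized to DMSO and empty wells; activity summarized as Z-AUC.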

[7] = qHTS assay to identify inhibitors of the type 1 interferon - major histocompatibility complex class I in skeletal muscle: Counter screen cell viability and HiBit confirmation (AID 1347412); settings: iHSKM muscle cells + IFN-b, HiBiT or CellTiter-Glo, 24 h; HiBiT; at 45.9 µM (top of the series); also: nearly all actives have a fitted effect of over 60% in size
Procedure, shortened: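 Myoblasts (C25cl48, HLA-B HiBiT) seeded in medium without dexamethasone, IFN-b 4 ng/ml added except unstimulated columns; 1 hr later compounds pinned (12-pt 1:3, top 46 uM final). Incubated 24 hrs, lysed 10 min, luminescence measured.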

[8] = biological target: Calcium and integrin-binding protein 1 (Homo sapiens) (UniProt Q99828); assay: Primary qHTS for Identification of Calcium Integrin Binding Protein 1 (CIB1) Competitor (AID 1508620);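 also: GST tagged CIB1 binding a fluorescein labelled alphaIIb integrin peptide tracer; top concentration of the series differs between compounds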
Chain of Calcium and integrin-binding protein 1 (Homo sapiens) (Q99828 whole entry, looked up): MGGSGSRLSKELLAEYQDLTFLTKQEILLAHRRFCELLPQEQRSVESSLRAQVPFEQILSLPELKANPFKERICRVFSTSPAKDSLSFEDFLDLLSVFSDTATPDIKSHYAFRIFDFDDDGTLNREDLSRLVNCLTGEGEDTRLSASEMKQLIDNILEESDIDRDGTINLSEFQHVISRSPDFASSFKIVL
Procedure, shortened: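 Fluorescence polarization competition: CIB1-GST (1 uM final) preincubated with compound 15 min at room temperature, then FITC-labeled alphaIIb peptide (100 nM final) added for another 15 min. Polarization read at Ex 480/Em 540.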

[9] = biological target: Atrial natriuretic peptide receptor 1 (Homo sapiens) (UniProt P16066); assay: Natriuretic polypeptide receptor (hNpr1) antagonism - Pilot CMLD screen (AID 1347052; calls by dose curve;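 also: HEK293 cells with hNpr1 stimulated by hNppA peptide at 0.1 nM; cGMP level read as GloSensor luciferase luminescence after agonist stimulation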)
Chain of Atrial natriuretic peptide receptor 1 (Homo sapiens) (P16066 whole entry, looked up): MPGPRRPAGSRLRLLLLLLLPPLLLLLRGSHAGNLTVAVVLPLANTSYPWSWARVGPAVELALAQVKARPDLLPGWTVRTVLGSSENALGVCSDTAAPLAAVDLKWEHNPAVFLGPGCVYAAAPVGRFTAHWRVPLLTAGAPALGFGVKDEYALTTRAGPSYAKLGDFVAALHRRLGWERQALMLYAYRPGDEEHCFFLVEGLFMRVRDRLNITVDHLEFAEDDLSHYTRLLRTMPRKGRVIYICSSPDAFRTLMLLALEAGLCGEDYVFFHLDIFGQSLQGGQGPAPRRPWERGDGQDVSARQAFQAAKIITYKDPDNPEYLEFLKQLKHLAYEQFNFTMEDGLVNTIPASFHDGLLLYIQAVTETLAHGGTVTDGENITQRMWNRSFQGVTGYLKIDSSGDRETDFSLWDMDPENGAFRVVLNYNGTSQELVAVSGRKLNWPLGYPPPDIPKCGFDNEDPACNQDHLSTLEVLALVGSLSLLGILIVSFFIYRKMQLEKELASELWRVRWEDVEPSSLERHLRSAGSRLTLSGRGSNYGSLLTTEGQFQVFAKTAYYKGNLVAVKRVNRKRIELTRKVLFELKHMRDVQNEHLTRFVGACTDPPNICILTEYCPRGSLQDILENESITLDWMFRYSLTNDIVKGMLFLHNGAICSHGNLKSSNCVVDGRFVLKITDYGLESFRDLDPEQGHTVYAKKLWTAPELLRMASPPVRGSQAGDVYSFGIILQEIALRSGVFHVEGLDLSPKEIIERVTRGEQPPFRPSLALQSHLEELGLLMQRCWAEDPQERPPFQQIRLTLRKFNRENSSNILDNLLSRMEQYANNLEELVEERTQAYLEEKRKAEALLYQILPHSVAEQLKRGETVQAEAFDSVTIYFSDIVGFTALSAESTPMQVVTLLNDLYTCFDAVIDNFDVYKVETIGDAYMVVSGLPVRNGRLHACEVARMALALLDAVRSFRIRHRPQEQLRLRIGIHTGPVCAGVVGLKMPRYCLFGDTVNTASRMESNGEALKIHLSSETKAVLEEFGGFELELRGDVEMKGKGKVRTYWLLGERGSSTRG

**Q.** What does the source list for COc1c(-c2ccc3cc(NS(C)(=O)=O)ccc3c2)cc(-n2ccc(=O)[nH]c2=O)cc1C(C)(C)C?
**A.** Potency [1]: inactive; Potency [2]: inactive; Potency [3]: 3.98 µM (active)

**Q.** Which results are given for Cn1c(CNc2cccc(C(=O)NCc3ccccc3C(F)(F)F)c2)nnc1-c1ccncc1?
**A.** Potency [1]: inactive; Potency [4]: 10.3 µM (active)

**Q.** For C[C@@H](Nc1cc(F)cc(F)c1)c1cc(C(=O)N(C)C)cc2c(=O)cc(N3CCOCC3)oc12, which Potency [1] is on record?
**A.** inactive

**Q.** What about the Potency [5] of the same compound?
**A.** 259 nM (active) and 235 nM (active)

**Q.** What about the Potency [4] of the same compound?
**A.** 411 nM (active) and 1.18 µM (active)

**Q.** What about the Potency [2] of the same compound?
**A.** inactive

**Q.** What about the Z-AUC [6] of the same compound?
**A.** -0.864 (inactive)

**Q.** What about the Z-AUC ([6]; measured here: PEO1 parental Z-AUC) of the same compound?
**A.** -0.746

**Q.** What about the Z-AUC ([6]; measured here: PEO4 Z-AUC) of the same compound?
**A.** -0.41

**Q.** And the activity change, negative = inhibition [7]?
**A.** -23.5% (inactive)

**Q.** What does the source list for Cc1ccc(NS(=O)(=O)c2cc3c(cc2N[C@@H](C)CO)NC(=O)CC3)cc1Cl?
**A.** Potency [1]: inactive; outcome [8]: inactive; Potency [2]: inactive

**Q.** Which Potency [9] does the source give for CC(C)=CCCC(C)=CCN1C(=O)[C@@]2(CC(C)=CC[C@@H](C)O2)c2c(Br)cccc21 here?
**A.** inactive
